# In PubChem BioAssay (NCI):
# Compounds without any hit were thinned out: in the full panel of roughly 79,000, 15% have a hit. Active and inactive are the calls of the source. No stated cut-off is given here; in the data, active means growth inhibition above about 70%; inactive means the rest.
# Assay: NCI Yeast Anticancer Drug Screen. Data for the bub3 strain (AID 167)
# Details: S. cerevisiae bub3 mutant strain, at 50.0 µM, hits give high values
# Method in brief: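 Yeast carrying a defined mutation is treated with each compound, and growth is compared with that of vehicle-exposed cells to give inhibition.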
row,Compound,growth inhibition
1,CCCCCN1C(=O)N=NC1=S,-13.8% (inactive)
2,CCOC(=O)NC(=O)c1cn(CCCOC(=O)CCCCCCCCCCC(=O)OCCCn2cc(C(=O)NC(=O)OCC)c(=O)n(C)c2=O)c(=O)n(C)c1=O,-2.35% (inactive)
3,Cc1cc2[nH]c3ccccc3n2c(=O)c1N=Nc1ccccc1,7.05% (inactive)
4,COc1c(OC2OC(CO)C(O)C(O)C2O)cc2occ(-c3ccc4c(c3)OCO4)c(=O)c2c1O (stereo not given),12.1% (inactive)
5,[O-][N+](=Nc1ccccc1Cl)c1ccccc1Cl,28.2% (inactive)
6,O=C(c1ccccc1)c1cccc2c1ccc1ccccc12,23.4% (inactive)
7,CC1(O)Oc2c(cc(C(C)(C)C)cc2C(C)(C)C)C1=O (stereo not given),23.6% (inactive)
8,[Mn+2].[NH-]CC(=O)NC(Cc1ccccc1)C(=O)O.[NH-]CC(=O)NC(Cc1ccccc1)C(=O)O (stereo not given),4.05% (inactive)
9,CCCc1ccccc1[N+](=O)[O-],8.7% (inactive)
10,c1csc(-c2cc(-c3ccsc3)c(-c3cccs3)s2)c1,-1.4% (inactive)
11,NC(=O)c1cccnc1,-12.9% (inactive)
12,Cc1ccc([N+](=O)[O-])cc1N=C=O,-32.8% (inactive)
13,CC1=NNC(c2ccco2)C1 (stereo not given),11.9% (inactive)
14,CCOC(=O)c1nc2c(Cl)c3ncccc3cc2[nH]c1=O,16.1% (inactive)
15,COc1ccccc1C(=O)N/N=C/c1ccccc1Cl,9.05% (inactive)
16,C=C(CC/C=C\CO)[Si](C)(C)C,9.95% (inactive)
17,C=C(S(=O)(=O)CC)S(=O)(=O)CC,-6.5% (inactive)
18,Cc1ccc2cccc(N)c2n1,18% (inactive)
19,CC/C(Cl)=N\OC(=O)Nc1ccccc1OC(F)(F)F,18.6% (inactive)
20,CCCCCc1ccc2oc(=O)c3ccc(C)cc3c2c1O,-25.3% (inactive)

row,Compound,growth inhibition
1,Cc1ccc2cccc3c2c1CC1(C3=O)S(=O)(=O)OCCOS1(=O)=O,39% (inactive)
2,O=C(CC12C3C4C1C1C2C3C41CC(=O)NO)NO (stereo not given),-19.9% (inactive)
3,c1csc(CNc2cccc3ccccc23)c1,13.6% (inactive)
4,O=S(=O)(C/C=C/COc1ccccc1)c1ccc2ccccc2c1,-5.85% (inactive)
5,NC1=NC(c2ccccc2)C2=C(N1)C(=O)N(c1ccc(Br)cc1)C2 (stereo not given),7.7% (inactive)
6,CCc1cccc(NC(=O)c2cc(/C=C/c3ccccc3)[nH]c(=S)n2)c1,-6.85% (inactive)
7,COC1C=C(Br)C(=O)C(C)O1 (stereo not given),21.2% (inactive)
8,CCOC(=O)/C(=C\c1ccnc2ccccc12)P(=O)(OCC)OCC,10.3% (inactive)
9,c1ccc(C2=NCCN2)nc1,0.65% (inactive)
10,O=C1/C(=C/c2ccc(O)c(O)c2)CC/C1=C\c1ccc(O)c(O)c1,-16.1% (inactive)
11,CSc1ncc2c(n1)-c1ccccc1OC2N1CCCCC1 (stereo not given),23.4% (inactive)
12,S=C(SSSC(=S)N(C1CCCCC1)C1CCCCC1)N(C1CCCCC1)C1CCCCC1,-5.9% (inactive)
13,CCC[CH2][Ge]([CH2]CCC)([CH2]CCC)[O]C(=O)CCl,-13.2% (inactive)
14,Cc1ccc([N+](=O)[O-])cc1NC(=O)C(=O)C(C(=O)c1ccccc1F)C1OC(=O)c2ccccc21 (stereo not given),-1.1% (inactive)
15,CN1C=CCC(C=O)C1 (stereo not given),1.65% (inactive)
16,O=C(C(O)c1ccccc1)N1CCCCC1 (stereo not given),4.3% (inactive)
17,O=C(OCc1ccccc1)c1ccccc1-c1c2ccc(=O)cc-2oc2cc(OCc3ccccc3)ccc12,21.3% (inactive)
18,CCCCCCCC/C=C\CCCCCCCC(=O)O,-27.1% (inactive)
19,CCc1cccc[n+]1CC(=O)c1ccccc1,39.7% (inactive)
20,c1ccc(Sc2cccc3c(-c4ccccc4)c4cccc5c4c(c23)C[S+]5c2ccccc2)cc1 (stereo not given),98.6% (active)

# Assay: NCI Yeast Anticancer Drug Screen. Data for the mlh1 rad18 strain (AID 175)
# Details: S. cerevisiae mlh1 rad18 strain growth inhibition; at 50.0 µM; hits give high values
# Method in brief: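 Steps: expose repair-defective yeast to compound; measure growth; express inhibition against vehicle-treated controls.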
row,Compound,growth inhibition
1,CCCCCN1C(=O)N=NC1=S,-2.5% (inactive)
2,CCOC(=O)NC(=O)c1cn(CCCOC(=O)CCCCCCCCCCC(=O)OCCCn2cc(C(=O)NC(=O)OCC)c(=O)n(C)c2=O)c(=O)n(C)c1=O,-19.4% (inactive)
3,Cc1cc2[nH]c3ccccc3n2c(=O)c1N=Nc1ccccc1,15.8% (inactive)
4,COc1c(OC2OC(CO)C(O)C(O)C2O)cc2occ(-c3ccc4c(c3)OCO4)c(=O)c2c1O (stereo not given),18.6% (inactive)
5,[O-][N+](=Nc1ccccc1Cl)c1ccccc1Cl,31.2% (inactive)
6,O=C(c1ccccc1)c1cccc2c1ccc1ccccc12,32.5% (inactive)
7,CC1(O)Oc2c(cc(C(C)(C)C)cc2C(C)(C)C)C1=O (stereo not given),42.6% (inactive)
8,[Mn+2].[NH-]CC(=O)NC(Cc1ccccc1)C(=O)O.[NH-]CC(=O)NC(Cc1ccccc1)C(=O)O (stereo not given),-8% (inactive)
9,CCCc1ccccc1[N+](=O)[O-],-7.1% (inactive)
10,c1csc(-c2cc(-c3ccsc3)c(-c3cccs3)s2)c1,-34.3% (inactive)
11,NC(=O)c1cccnc1,9.95% (inactive)
12,Cc1ccc([N+](=O)[O-])cc1N=C=O,-56.3% (inactive)
13,CC1=NNC(c2ccco2)C1 (stereo not given),5.7% (inactive)
14,CCOC(=O)c1nc2c(Cl)c3ncccc3cc2[nH]c1=O,20.4% (inactive)
15,COc1ccccc1C(=O)N/N=C/c1ccccc1Cl,30.1% (inactive)
16,C=C(CC/C=C\CO)[Si](C)(C)C,-9.5% (inactive)
17,C=C(S(=O)(=O)CC)S(=O)(=O)CC,4.4% (inactive)
18,Cc1ccc2cccc(N)c2n1,7.2% (inactive)
19,CC/C(Cl)=N\OC(=O)Nc1ccccc1OC(F)(F)F,-89.6% (inactive)
20,CCCCCc1ccc2oc(=O)c3ccc(C)cc3c2c1O,-5.6% (inactive)

row,Compound,growth inhibition
1,Cc1ccc2cccc3c2c1CC1(C3=O)S(=O)(=O)OCCOS1(=O)=O,-2.3% (inactive)
2,O=C(CC12C3C4C1C1C2C3C41CC(=O)NO)NO (stereo not given),-10.9% (inactive)
3,c1csc(CNc2cccc3ccccc23)c1,28% (inactive)
4,O=S(=O)(C/C=C/COc1ccccc1)c1ccc2ccccc2c1,-12.9% (inactive)
5,NC1=NC(c2ccccc2)C2=C(N1)C(=O)N(c1ccc(Br)cc1)C2 (stereo not given),-2.65% (inactive)
6,CCc1cccc(NC(=O)c2cc(/C=C/c3ccccc3)[nH]c(=S)n2)c1,-12.1% (inactive)
7,COC1C=C(Br)C(=O)C(C)O1 (stereo not given),-1.8% (inactive)
8,CCOC(=O)/C(=C\c1ccnc2ccccc12)P(=O)(OCC)OCC,23.1% (inactive)
9,c1ccc(C2=NCCN2)nc1,6.55% (inactive)
10,O=C1/C(=C/c2ccc(O)c(O)c2)CC/C1=C\c1ccc(O)c(O)c1,-22.6% (inactive)
11,CSc1ncc2c(n1)-c1ccccc1OC2N1CCCCC1 (stereo not given),38.7% (inactive)
12,S=C(SSSC(=S)N(C1CCCCC1)C1CCCCC1)N(C1CCCCC1)C1CCCCC1,17.2% (inactive)
13,CCC[CH2][Ge]([CH2]CCC)([CH2]CCC)[O]C(=O)CCl,31.9% (inactive)
14,Cc1ccc([N+](=O)[O-])cc1NC(=O)C(=O)C(C(=O)c1ccccc1F)C1OC(=O)c2ccccc21 (stereo not given),-1.9% (inactive)
15,CN1C=CCC(C=O)C1 (stereo not given),-7.2% (inactive)
16,O=C(C(O)c1ccccc1)N1CCCCC1 (stereo not given),21.6% (inactive)
17,O=C(OCc1ccccc1)c1ccccc1-c1c2ccc(=O)cc-2oc2cc(OCc3ccccc3)ccc12,26.1% (inactive)
18,CCCCCCCC/C=C\CCCCCCCC(=O)O,-15.7% (inactive)
19,CCc1cccc[n+]1CC(=O)c1ccccc1,12% (inactive)
20,c1ccc(Sc2cccc3c(-c4ccccc4)c4cccc5c4c(c23)C[S+]5c2ccccc2)cc1 (stereo not given),98.8% (active)
